“And” between values parts separate entries of the source, which are not always exact repeats. Equal entries are not always repeated. Inconclusive results are not listed. A call without a number means that no potency is given here. A structure can be active in one record and inactive in another. The source made the active and inactive calls. The call rests on the fitted dose curve; in most records, active means well fitted curve in the direction sought with a large enough effect; inconclusive means small, poorly fitted or top-dose-only effect, or another doubt; inactive means no such curve, though single readings can be large; an effect the other way counts as inactive or inconclusive. Residues, ends and D or L forms follow the SMILES beside them. *: point of attachment. Cbz = O=C(OCc1ccccc1)*
Key:
[1] = biological target: Guanine nucleotide-binding protein G(i) subunit alpha-1 (Homo sapiens) (UniProt P63096); assay: qHTS Assay for Inhibitors of RGS12 GoLoco Motif Activity (Green Fluorophore) (AID 879)
Sequence of Guanine nucleotide-binding protein G(i) subunit alpha-1 (Homo sapiens) (P63096 whole entry, looked up): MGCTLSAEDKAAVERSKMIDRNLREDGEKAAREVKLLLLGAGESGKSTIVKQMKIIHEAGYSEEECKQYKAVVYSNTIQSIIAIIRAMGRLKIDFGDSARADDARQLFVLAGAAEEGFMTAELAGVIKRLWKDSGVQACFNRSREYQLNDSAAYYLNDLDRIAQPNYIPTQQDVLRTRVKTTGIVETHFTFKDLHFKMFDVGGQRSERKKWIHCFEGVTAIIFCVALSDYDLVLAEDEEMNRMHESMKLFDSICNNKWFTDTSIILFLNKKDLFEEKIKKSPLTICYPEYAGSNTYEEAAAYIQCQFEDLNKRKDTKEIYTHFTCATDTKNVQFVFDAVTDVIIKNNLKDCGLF
Procedure, shortened: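 A drop in FITC polarization marked displacement of the FITC-tagged RGS12 GoLoco peptide (10 nM) from Gαi1 (50 nM). Compounds were incubated 10 min at room temperature in Tris pH 7.5 buffer containing 150 mM NaCl, 0.1 mM GDP and 0.05% NP40; unlabeled peptide titration served as control.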

[2] = biological target: Cytochrome P450 2C9 (Homo sapiens) (UniProt P11712); assay: qHTS Assay for Inhibitors and Substrates of Cytochrome P450 2C9 (AID 883); further: nearly all actives have a fitted effect of over 60% in size
Sequence of Cytochrome P450 2C9 (Homo sapiens) (P11712 whole entry, looked up): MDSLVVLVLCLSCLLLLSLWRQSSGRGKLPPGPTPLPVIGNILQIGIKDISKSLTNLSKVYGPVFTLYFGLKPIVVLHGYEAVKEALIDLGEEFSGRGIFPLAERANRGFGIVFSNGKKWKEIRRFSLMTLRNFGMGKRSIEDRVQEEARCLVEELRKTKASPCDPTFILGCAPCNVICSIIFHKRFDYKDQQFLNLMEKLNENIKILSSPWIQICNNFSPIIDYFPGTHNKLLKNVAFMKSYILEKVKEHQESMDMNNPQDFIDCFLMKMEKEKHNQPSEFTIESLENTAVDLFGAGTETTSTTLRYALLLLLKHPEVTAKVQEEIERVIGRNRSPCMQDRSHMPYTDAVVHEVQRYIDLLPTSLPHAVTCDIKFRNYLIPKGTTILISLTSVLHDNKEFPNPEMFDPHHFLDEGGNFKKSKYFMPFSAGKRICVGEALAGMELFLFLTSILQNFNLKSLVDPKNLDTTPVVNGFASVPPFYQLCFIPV
Procedure, shortened: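 10nM CYP2C9 + 100uM Luciferin-H (=KM), 25mM KPO4; cpd 10 min 37C; NADPH regen, 60 min 37C; stop/detect with P450 Glo-Buffer 20 min; luminescence. Norm. to 57uM sulphaphenazole as full inhibition.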

[3] = biological target: Cytochrome P450 3A4 (Homo sapiens) (UniProt P08684); assay: qHTS Assay for Inhibitors and Substrates of Cytochrome P450 3A4 (AID 884); further: nearly all actives have a fitted effect of over 50% in size
Sequence of Cytochrome P450 3A4 (Homo sapiens) (P08684 whole entry, looked up): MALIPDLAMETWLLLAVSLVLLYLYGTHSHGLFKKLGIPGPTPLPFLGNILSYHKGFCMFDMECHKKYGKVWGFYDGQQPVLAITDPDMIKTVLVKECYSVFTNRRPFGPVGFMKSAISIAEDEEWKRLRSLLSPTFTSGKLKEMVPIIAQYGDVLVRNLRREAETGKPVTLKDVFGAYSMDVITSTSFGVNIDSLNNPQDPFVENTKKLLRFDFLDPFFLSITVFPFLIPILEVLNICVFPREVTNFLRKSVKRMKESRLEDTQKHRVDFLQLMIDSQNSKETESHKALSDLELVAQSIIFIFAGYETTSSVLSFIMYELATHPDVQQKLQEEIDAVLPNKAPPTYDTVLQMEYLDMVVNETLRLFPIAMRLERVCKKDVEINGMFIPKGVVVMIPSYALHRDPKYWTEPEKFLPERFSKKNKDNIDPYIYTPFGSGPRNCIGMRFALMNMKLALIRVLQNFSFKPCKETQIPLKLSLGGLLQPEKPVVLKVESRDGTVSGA
Procedure, shortened: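 Luminescent readout of luciferin produced by CYP3A4 (20 nM) dealkylation of Luciferin-PPXE, 25 uM (its KM). NADPH-driven reaction ran 60 min at RT after 10 min compound preincubation; data scaled to 57 uM ketoconazole as 100% inhibition.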

[4] = biological target: Cytochrome P450 2D6 (Homo sapiens) (UniProt P10635); assay: qHTS Assay for Inhibitors and Substrates of Cytochrome P450 2D6 (AID 891); further: nearly all actives have a fitted effect of over 60% in size
Sequence of Cytochrome P450 2D6 (Homo sapiens) (P10635 whole entry, looked up): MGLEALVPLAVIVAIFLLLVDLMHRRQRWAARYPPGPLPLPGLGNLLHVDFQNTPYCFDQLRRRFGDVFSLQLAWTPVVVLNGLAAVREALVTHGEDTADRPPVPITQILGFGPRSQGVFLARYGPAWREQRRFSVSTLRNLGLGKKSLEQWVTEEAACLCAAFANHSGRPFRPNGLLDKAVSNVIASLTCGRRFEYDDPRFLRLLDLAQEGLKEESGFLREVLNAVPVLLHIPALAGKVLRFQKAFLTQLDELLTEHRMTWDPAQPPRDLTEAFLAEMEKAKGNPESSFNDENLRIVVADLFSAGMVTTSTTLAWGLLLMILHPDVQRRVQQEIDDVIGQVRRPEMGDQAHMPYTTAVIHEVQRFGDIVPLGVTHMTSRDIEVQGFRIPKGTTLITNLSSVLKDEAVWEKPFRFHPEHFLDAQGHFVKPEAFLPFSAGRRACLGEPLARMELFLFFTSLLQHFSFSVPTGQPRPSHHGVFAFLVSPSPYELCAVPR
Procedure, shortened: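 Luminescent read-out of luciferin formed by 5 nM human CYP2D6 demethylating 30 uM Luciferin-ME EGE (Km level) over 60 min at room temperature after NADPH regeneration addition. Data normalized to full inhibition by 1.43 uM quinidine.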

[5] = biological target: Cytochrome P450 3A4 (Homo sapiens) (UniProt P08684); assay: qHTS Assay for Activators of Cytochrome P450 3A4 (AID 885); further: nearly all actives have a fitted effect of over 65% in size
Procedure, shortened: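 CYP3A4 activity: Luciferin-PPXE O-dealkylation, 25uM substrate, 200mM KPO4, RT throughout. Read-out is luciferase luminescence; higher values reflect activation.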
Potency means the concentration at half of the fitted maximal effect.

SMILES	Potency [1]	Potency [2]	Potency [3]	Potency [4]	Potency [5]
COc1ccc(NC(=O)c2ccc(-c3ccc(-c4noc(C)n4)cc3C)cc2)cc1N1CCN(C)CC1	inactive	7.94 µM (active)	inactive	–	–
O=C(O)c1cccnc1C(=O)O	inactive	inactive	inactive	inactive	–
O=C(O)c1ccccc1Nc1cccc(OCc2ccc3ccccc3n2)c1	inactive	31.6 µM (active)	1.58 µM (active)	inactive and 7.94 µM (active)	–
N#Cc1cc2nc(O)c(O)nc2cc1[N+](=O)[O-]	inactive	inactive	–	–	–
N[C@H](C(=O)O)c1cc(O)cc(O)c1	inactive	inactive	–	inactive	–
CCCc1c(-c2ccc(O)cc2)nn(-c2ccc(O)cc2)c1-c1ccc(O)cc1	inactive	3.16 µM (active)	2.51 µM (active)	39.8 µM (active)	inactive
O=[N+]([O-])c1cccc2cn[nH]c12	inactive	inactive	–	inactive	–
NC(N)=NC(N)=Nc1cccc(Cl)c1	inactive	inactive	inactive	–	inactive
CN[C@H](CC(=O)O)C(=O)O	inactive	inactive	inactive	inactive	–
OC1(c2ccc(Cl)cc2)CCN(Cc2c[nH]c3ccccc23)CC1	inactive	inactive	–	–	–
C[C@H](NC(=O)/C(C#N)=C/c1ccc(O)c(O)c1)c1ccccc1	inactive	inactive	3.16 µM (active)	inactive	inactive
O=S(=O)(c1cccc2c(Cl)cccc12)N1CCCNCC1	inactive	inactive	5.01 µM (active) and 3.98 µM (active)	–	inactive
CCCCCCN(CCCCCC)C(=O)Cc1c(-c2ccc(F)cc2)[nH]c2ccccc12	inactive	inactive	2.51 µM (active)	inactive	–
O=c1[nH]ccc2c(O)cccc12	inactive	inactive	–	–	inactive
O=c1onc2cnc3ccccc3n12	inactive	inactive	10 µM (active)	inactive	inactive
CCCn1c(=O)c2[nH]c(C3CCCC3)nc2n(CCC)c1=O	inactive	inactive	inactive	inactive	–
CC[N+](CC)(CC)CC(=O)Nc1c(C)cccc1C	inactive	inactive	–	–	–
CNc1cc(NS(=O)(=O)c2ccc(N)cc2)nc(NC)n1	inactive	2 µM (active)	0.794 µM (active)	–	inactive
NC/C=C\C(=O)O	inactive	inactive	inactive	inactive	–
COCc1nc2c([nH]1)c(=O)n(C)c(=O)n2CC(C)C	inactive	inactive	–	inactive	inactive
O=C(O)/C=C/c1ccc(O)c(O)c1	inactive	–	–	–	inactive
N=C(N)SCCN	inactive	–	3.16 µM (active)	–	–
O=C(O)C1=CC(=C(c2ccc(O)c(C(=O)O)c2)c2ccc(O)c(C(=O)O)c2)C=CC1=O	15.8 µM (active)	–	inactive	–	–

SMILES	Potency [1]	Potency [2]	Potency [3]	Potency [4]	Potency [5]
COc1cc(N)c(Cl)cc1C(=O)OCCN1CCCCC1	inactive	–	15.8 µM (active)	–	–
Cc1ccc([N+](=O)[O-])cc1S(=O)(=O)N(C)C	inactive	–	inactive	–	–
CCCOC(=O)c1c(-c2ccccc2)nc(CC)c(C(=O)SCC)c1CCC	inactive	–	–	–	inactive
COc1cc2c(CCNC(C)=O)c[nH]c2cc1O	inactive	–	–	–	inactive
[Li+]	inactive	–	–	–	inactive
Nc1ncnc2c1c(-c1ccc(Oc3ccccc3)cc1)cn2C1CCCC1	inactive	–	inactive	–	–
Cn1c(=O)c2[nH]c(C3CCCC3)nc2n(C)c1=O	inactive	–	39.8 µM (active)	–	–
CN(C)S(=O)(=O)c1ccc2c(c1)/C(=C/c1cc3c([nH]1)CCCC3)C(=O)N2	inactive	–	5.01 µM (active)	–	inactive
CC(C)(C)c1cc(/C=C(\C#N)C(N)=S)cc(C(C)(C)C)c1O	inactive	–	3.98 µM (active)	–	–
NCCCCN	inactive	–	inactive	–	–
O=C(OCCN1CCOCC1)C1(c2ccccc2)CCCCC1	inactive	–	3.16 µM (active) and 1.58 µM (active)	–	inactive
CCCCOC(=O)NS(=O)(=O)c1sc(CC(C)C)cc1-c1ccc(Cn2c(CC)nc3c(C)cc(C)nc32)cc1	inactive	–	3.16 µM (active)	–	inactive
Nc1ccc(-c2ccc3ccccc3n2)cc1	inactive	–	3.98 µM (active)	–	inactive
C=CC[C@H](N)C(=O)O	inactive	–	inactive	–	–
CC(C)(CO)Cc1cc(C(C)(C)C)c(O)c(C(C)(C)C)c1	inactive	–	2.51 µM (active)	inactive	–
c1ccc2c(c1)CC(N1CCN(c3cccc4c3OCCO4)CC1)C2	inactive	–	inactive	–	25.1 µM (active)
N[C@@H](Cc1ccc(O)c(I)c1)C(=O)O	inactive	–	inactive	–	–
O=c1[nH]c2cc(Cl)ccc2c(O)c1-c1ccc(Oc2ccccc2)cc1	inactive	–	–	–	inactive
O=C1NC(=O)c2cc(Nc3ccccc3)c(Nc3ccccc3)cc21	inactive	–	1.58 µM (active)	–	inactive
N#C/C(=C\c1ccc(O)c(O)c1)C(=O)NCCc1ccccc1	inactive	–	3.98 µM (active)	–	–
c1ccc(CN2CCC3(CCCc4ccccc43)CC2)cc1	inactive	–	inactive	0.251 µM (active)	–
O=C(O)C1=CCCNC1	inactive	–	inactive	–	–
CCCCCCCCCCC/C=C\C(C)(C)/C=C\CCCC(=O)O	inactive	–	inactive	–	–

SMILES	Potency [1]	Potency [2]	Potency [3]	Potency [4]	Potency [5]
CNC(=O)c1cc2c(cn1)[nH]c1ccccc12	inactive	inactive	–	inactive	–
Nc1ccc(-c2nc3ccc(-c4nc5ccc(N)cc5[nH]4)cc3[nH]2)cc1	inactive	–	0.0631 µM (active)	–	inactive
Cn1c(=O)[nH]c2ncn(C)c2c1=O	inactive	–	inactive	–	–
O=C(O)C1=CCNCC1	inactive	–	inactive	–	–
CC(C)[C@H](NC(=O)OCc1ccccc1)C(=O)N[C@H](C=O)Cc1ccccc1 (Cbz-Val-Phe-aldehyde)	inactive	–	6.31 µM (active)	–	–
CC(C)Cn1c(=O)n(C)c(=O)c2[nH]cnc21	inactive	–	3.98 µM (active) and 15.8 µM (active) and 12.6 µM (active)	–	inactive
CCCn1c(=O)c2c(ncn2C)n(CCC)c1=O	inactive	–	–	–	inactive
CC[C@H](NC(=O)c1c(C)c(-c2ccccc2)nc2ccccc12)c1ccccc1	inactive	12.6 µM (active)	–	inactive	–
CN(C)CCC(c1ccc(Br)cc1)c1ccccn1 (configuration not stated)	–	–	inactive	–	–
Nc1ncnc2c1ncn2C1CCCC1	inactive	–	–	–	inactive
CCSC(=N)N	inactive	–	–	3.98 µM (active)	inactive
Oc1cc(O)c2c(c1)O[C@H](c1ccc(O)c(O)c1)[C@@H](O)C2	–	inactive	inactive	inactive	–
N=C(N)SCCc1cnc[nH]1	inactive	–	–	6.31 µM (active)	inactive
C=C1C(=O)O[C@@H]2[C@H]3O[C@]3(C)CCC=C(C)CC[C@@H]12	–	inactive	–	inactive	–
Cc1nc2c(OCc3ccccc3)cccn2c1CC#N	inactive	–	–	–	inactive
COc1ccccc1N1CCN(CCCCNC(=O)c2ccc3ccccc3c2)CC1	inactive	–	–	3.16 µM (active) and 3.98 µM (active)	–
O=C1Cc2c([nH]c3ccc(Br)cc23)-c2ccccc2N1	inactive	–	–	inactive and 398 nM (active)	–
C[C@](Cc1ccc(O)c(O)c1)(NN)C(=O)O	–	inactive	–	inactive	–
CN1C2CCC1CC(OC(c1ccccc1)c1ccccc1)C2 (configuration not stated)	–	–	inactive	–	–
O=C(O)c1ccccc1Nc1ccccc1	inactive	–	–	–	inactive
Cc1nc(N=Nc2ccc(C(=O)O)cc2)c(COP(=O)(O)O)c(C=O)c1O	–	inactive	–	–	inactive
CC(C)(C)c1ccc(/C=C/C(=O)Nc2ccc3c(c2)OCCO3)cc1	–	–	inactive	–	–
Nc1nc2c(cnn2CCc2ccccc2)c2nc(-c3ccco3)nn12	–	–	31.6 µM (active)	–	–

From PubChem BioAssay (NCATS)
